DT40 TDP1 CPT = growth inhibition of DT40 Tdp1-/-;hTDP1 cells with camptothecin (screen for TDP1 inhibitors) | chicken DT40 Tdp1-/-;hTDP1 cells + 20 nM CPT, ATP luminescence, 48 h | Potency, µM (doses to about 46.2 µM), for the others: at the top dose activity change, negative = growth inhibition, usual class: inhibitors | hit rate 12% among 420,000 | AID 686979; note: potency is the fitted concentration of half-maximal effect; nearly all actives have a fitted effect of over 55% in size
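Cell growth measured by CellTiter-Glo luminescence after a minimum 48 h, 37 C compound exposure with 20 nM CPT in Tdp1-knockout DT40 cells stably expressing hTDP1, seeded 400/well; qHTS titration format.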
HT1080-NT tox = kills 2HG-producing HT-1080-NT fibrosarcoma cells | hit rate 1.6% among 360,000 | Potency, µM (series often up to 46.1 µM), without a hit: top-dose activity, negative = less viability, most hits filed as cytotoxic | HT-1080-NT fibrosarcoma viability, CellTiter-Glo ATP luminescence, 48 h;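 note: NT is the 2HG producing partner of a matched IDH1 knockdown line; potency is the fitted concentration of half-maximal effect; 0% = DMSO-treated cells and -100% = media-only wells without cells; nearly all actives have a fitted effect of over 55% in size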
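Viability by CellTiter-Glo luminescence after 48 h compound exposure at 37C of HT-1080-NT cells (750/well, RPMI, 5% FBS). % activity scaled between DMSO wells and medium-only wells, then curve-fitted and categorized by curve class.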
DT40 TDP1 no CPT = qHTS for Inhibitors of human tyrosyl-DNA phosphodiesterase 1 (TDP1): qHTS in cells in absence of CPT | DT40 Tdp1-/- hTDP1 cells, no CPT, ATP luminescence, 48 h | Potency, µM (titrated, usually from 46.2 µM), for the others: at the top dose activity change, negative = growth inhibition, most hits filed as inhibitors | hit rate 15% among 420,000; note: potency is the fitted concentration of half-maximal effect; nearly all actives have a fitted effect of over 55% in size
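Cells were dispensed at 400 per well, compounds added by pin tool, plates incubated ≥48 hr at 37 °C, then CellTiter-Glo added for 30 min at room temperature before luminescence reading. Line: DT40 Tdp1-/- complemented with hTDP1; camptothecin omitted.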
HT1080 IDH1KD tx = HT-1080 IDH1 knockdown cell toxicity (counter line); AID 686971; Potency, µM (top dose mostly 46.1 µM), inactives show at the highest dose activity, negative = toxicity, actives largely listed as cytotoxic; HT-1080 IDH1 knockdown viability, ATP luminescence, 48 h; hit rate 2% among 360,000;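 note: potency is the fitted concentration of half-maximal effect; 0% = DMSO wells and -100% = cell-free medium wells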
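HT-1080-IDH1KD cells (IDH1 knocked down), 750/well in RPMI with 5% FBS, treated with compound 48 h at 37 degrees C. Viability by CellTiter-Glo luminescence, normalised to DMSO and no-cell wells; concentration-response curves classed.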
IL1B secr inh = blocks inflammasome-driven IL-1 beta release | activity change, % at 57.5 µM | AID 743279 | THP-1 LPS/ATP IL-1B secretion, AlphaLISA, 16 h; hits give low values | hit rate 4.7% among 360,000; in the data active = activity change below about -50%; inconclusive = mostly about -30% to -49%
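THP-1 cells pretreated 1 hr with compounds (up to 57.5 uM final), then stimulated with LPS (250 ng/mL final) plus ATP (1.25 mM final); secreted IL-1B measured by AlphaLISA after 16 hr, decreased signal indicating inhibition.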
uPA surface inh = cell surface uPA generation inhibition; cell surface uPA generation assay, qHTS; Potency, µM (highest dose often 38.3 µM), for inactives: top-dose activity change, negative = inhibition, usual class: inhibitors; hit rate 0.31% among 330,000; AID 540303; active = well fitted inhibition curve with a large enough effect; inconclusive = small, poorly fitted or top-dose-only effect; inactive = no such curve, though single readings can be large or run the other way; tested in mouse RAW 264.7 cells; note: potency is the fitted concentration of half-maximal effect; nearly all actives have a fitted effect of over 55% in size
Starred values were filed as active, the others as inactive; ? = inconclusive; · = no result shown. Rows were chosen to be rich in hits. Some 19% of all compounds tested hit in one or more screens of this group. Unless noted, calls come from the whole dose curve; as a rule, active = well fitted curve in the direction sought with a large enough effect; inconclusive = small, poorly fitted or top-dose-only effect, or another doubt; inactive = no such curve, though single readings can be large; an effect the other way counts as inactive or inconclusive. Unless noted, % is set by controls: 0 for no effect and ±100 for the full control effect.

SMILES	DT40 TDP1 CPT	HT1080-NT tox	DT40 TDP1 no CPT	HT1080 IDH1KD tx	IL1B secr inh	uPA surface inh
Cc1ccc(-c2nc(NCc3cccnc3)c3ccccc3n2)cc1	27%	2%	-1%	-14%	-76*	3%
O=C(NCc1ccccc1Cl)C1CCCN(c2nc3ccccc3n3cccc23)C1 (configuration not stated)	18µM*	·	21µM*	·	·	·
C[C@@H]1CN([C@H](C)CO)S(=O)(=O)c2ccc(C#CCN(C)C)cc2O[C@@H]1CN(C)Cc1ccccc1F	?	2%	?	2%	-21	·
N#Cc1ccc(C(=O)NCc2ccc3c(c2)CCN3C(=O)c2ccc(F)cc2)cc1	?	·	23µM*	·	·	·
CCN(CC)C(=O)c1ccc(Oc2ccc([N+](=O)[O-])cc2Cl)cc1	?	-1%	16µM*	-12%	-8	8%
Cc1ccc2c(CC(=O)Nc3cccc(Cl)c3C)coc2c1	-6%	·	1%	·	·	·
CCSc1nnc(NC(=O)c2ccccc2C)s1	?	10%	?	3%	-14	-2%
COc1ccccc1/C=N/n1c(N)c(C(=O)NC2CCCCC2)c2nc3ccccc3nc21	?	-4%	?	2%	-9	1%
CC(SCC(=O)Nc1ccc(F)cc1)c1nc2ccccc2c(=O)[nH]1 (configuration not stated)	-18%	-7%	-8%	-8%	3	1%
O=S(=O)(Nc1ccc(N2CCOCC2)cc1)c1cc(Cl)ccc1Cl	-14%	-13%	12µM*	-14%	-3	·
CC1(Cc2ccc3ccccc3n2)C(=O)Nc2ccc(OC(F)(F)F)cc21 (configuration not stated)	?	-19%	?	-18%	-4	·
COC(=O)c1cc(C)nc(Nc2nc(C(N)Cc3ccc(Cl)cc3)cs2)n1 (configuration not stated)	?	-10%	?	?	-68*	·
Nc1oc2ccccc2c(=O)c1-c1ccc2c(c1)OCO2	18µM*	-2%	?	0%	21	-12%
CCCC(=O)N1CCC1(C)C(=O)Nc1cccc(F)c1 (configuration not stated)	-25%	25%	-20%	-3%	11	·
Cc1ccc(CNC(=O)c2cc(Cl)cc(Cl)c2)n1C	-11%	0%	21%	-4%	33	0%
COc1cccc(Nc2ncc3nc(C)c(=O)n(C[C@H]4CCCO4)c3n2)c1	-7%	·	-9%	·	·	·
COc1ccc(CNC(=O)c2cc3sccc3n2Cc2ccc(C)cc2)cc1	-28%	·	-64%	·	·	·
O=C(Nc1cccnc1)c1cccc(S(=O)(=O)N2CCc3ccccc32)c1	26µM*	-12%	?	-25%	-13	-1%
CCOc1ccccc1C(=O)N1CCCCC1CCN1CCOCC1 (configuration not stated)	-7%	·	8%	·	·	·
COc1cc(C)c(NC(=O)COc2ccc3c(c2)CCC3)cc1OC	23µM*	0%	?	2%	8	-17%
Cc1ccc(C(=O)Nc2ccc3c(c2)C(=O)N(C)C3=O)c(C)c1	-2%	-1%	-12%	7%	26	9%
O=C(Oc1ccnc2cc(Cl)ccc12)N1CCCCCC1	?	-20%	23µM*	-13%	?	-11%
CC(C)c1ccc(CN2C(=O)NC3(CCCCCC3)C2=O)cc1	?	-20%	?	-3%	-17	·

Assay outcomes (PubChem BioAssay)
